# Measurements taken from PubChem BioAssay AID1259422 (The Scripps Research Institute Molecular Screening Center, 2018).
# Several values for one entry are separate records, joined by “and”; a condition that tells them apart may be missing. Equal entries are not always repeated. In all, about 640,000 compounds went through this assay and about 9,300 (1.5%) were called active. Rule as the data show it: active = inhibition above about 32%; inactive = the rest. Many of the other results were omitted from the sample, so actives are more common in it than they were.
# Assay: TEAD-YAP interaction inhibition, primary screen, TEAD-YAP interaction inhibitor project, luminescence, HEK-TIYL cells (AID 1259422);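 also: 0% = median of test compound wells and 100% = reference inhibitor wells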
# Conditions: TEAD-Gal4/YAP UAS-luciferase luminescence, at 9.12 µM, hits give high values
row,SMILES,inhibition
1,COc1ccccc1CN(Cc1cc2cccc(C)c2n2nnnc12)C(=O)C1CC1,6.49% (inactive)
2,COc1ccc(Nc2ncc(-c3cccc(NC(C)=O)c3)n3ccnc23)cc1,-67.3% (inactive)
3,Nc1nc(SCC(=O)Nc2ccc(F)c(Cl)c2)n[nH]1,4.23% (inactive)
4,COc1ccccc1C(=O)Nc1nc(-c2ccccc2)c(C)s1,-3.33% (inactive)
5,Cc1cc(C)n(CCc2nc(-c3ccc(Cl)cc3)cs2)n1,-9.3% (inactive)
6,CCOC(=O)c1ccc(NC(=O)c2ccc(C#N)cc2F)cc1,-1.23% (inactive)
7,CCC1CN(Cc2cn(CC)nc2C)Cc2cc(OC)ccc2O1 (configuration not stated),4.73% (inactive)
8,FC(F)(F)c1ccc(Cn2cnc3c(NCc4nc5ccccc5[nH]4)nc(Cl)nc32)cc1,-2.85% (inactive)
9,Cn1c(-c2ccc(F)cc2Cl)c(C(=O)O)c2ccccc2c1=O,5.25% (inactive)
10,c1ccc(-c2nc(-c3ccncc3)[nH]c2-c2ccccc2)cc1,6.95% (inactive)
11,COc1ccc(-n2cc(-c3ccccc3)c3c(NCCc4ccc(S(N)(=O)=O)cc4)ncnc32)cc1,9.44% (inactive)
12,O=C(CN(c1cc(C(F)(F)F)ccc1Cl)S(=O)(=O)c1ccccc1)NCc1ccncc1,3.78% (inactive)
13,COC(=O)CCCC(=O)N1CCOCCOCCN(C(=O)CCCC(=O)OC)CCOCCOCC1,7.88% (inactive)
14,O=C(N/N=C/c1cc(Br)ccc1O)c1ccc(=O)[nH]n1,14.8% (inactive)
15,CCCOCCOC(=O)c1[nH]c2c(c1C)C(=O)CC(c1ccc(OC)cc1)C2 (configuration not stated),-2.72% (inactive)
16,CCOC(=O)C(=O)C(C#N)c1ccc(OC(C)C)cc1 (configuration not stated),2.75% (inactive)
17,Cn1c(=O)c2c(nc(N(CCO)CCO)n2Cc2cccc3ccccc23)n(C)c1=O,-5.12% (inactive)
18,COc1ccc(NC(=O)c2ccco2)cc1NC(=O)c1ccc(-c2ccccc2[N+](=O)[O-])o1,34.4% (active)
19,COCCn1nnnc1CN(Cc1ccco1)CC1CCCO1 (configuration not stated),-5.83% (inactive)
20,O=C(c1ccccc1Cl)N1CCCCC1,2.65% (inactive)
21,C/C=C/c1ccc(Oc2ccc([N+](=O)[O-])c3cnccc23)c(OC)c1,-0.05% (inactive)
22,COc1ccc(S(=O)(=O)/N=C2/C=C(Nc3ccc(O)cc3)C(=O)c3ccccc32)cc1,99.3% (active)
23,CCOC(=O)N1CCc2c(sc(NC(=O)c3ccc([N+](=O)[O-])s3)c2C#N)C1,3.38% (inactive)

row,SMILES,inhibition
1,COc1cccc(OC)c1C(=O)Nc1ccc(C)cc1,-5.7% (inactive)
2,CC(C)Cn1c(-c2ccccc2)c[nH]c1=S,4.66% (inactive)
3,CCOC(=O)C1=C(C)NC(C)=C(C(=O)OCC)C1c1ccc(C2C(C(=O)OCC)=C(C)NC(C)=C2C(=O)OCC)cc1,8.31% (inactive)
4,Cc1ccc(Nc2c(Cc3ccccc3)c(C)c(C#N)c3nc4ccccc4n23)cc1,-19.3% (inactive)
5,CC(=O)N1CCc2cc(S(=O)(=O)NCCC(=O)O)ccc21,0.75% (inactive)
6,c1ccc(Oc2ccc(Nc3nc(Nc4ccccn4)nc4c3ncn4-c3ccsc3)cc2)cc1,2.53% (inactive)
7,C=CCSc1nnc2c3ccccc3n(CCc3ccccc3)c2n1,41.4% (active)
8,CC(C)N(C)C1CCN(S(=O)(=O)c2cccc([N+](=O)[O-])c2)CC1,-1.4% (inactive)
9,CCOC(=O)c1nnn(CC(=O)Nc2cccc(C)c2)c1C(=O)OCC,-6.24% (inactive)
10,Cc1ccc(-c2c(NCCCc3ccccc3)c(=O)c2=O)cc1,-2.15% (inactive)
11,CC(C(=O)O)c1ccc(NC(=O)OC(C)(C)C)cc1 (configuration not stated),32.1% (active)
12,C=CCn1c(SCC(=O)c2ccc(OC)c(C)c2)nnc1-c1ccncc1,4.75% (inactive)
13,COc1ccc(-c2cn3ccc(C)cc3n2)cc1,90.6% (active)
14,Cc1ccccc1OCC(=O)Nc1ncc(Cc2cccc(Cl)c2)s1,50.4% (active)
15,COc1cc(C(=O)N/N=C\c2ccc(-c3cccc(C(=O)O)c3)o2)cc(OC)c1OC,64.9% (active)
16,CCC1CCCCN1C(=O)Cn1c2ccccc2c(=O)c2cc(C)ccc21 (configuration not stated),-3.07% (inactive)
17,COc1ccc2cc(C#N)c(SC)nc2c1,33.8% (active)
18,CCOC(=O)N1CCC(N2C(=O)c3ccc(C(=O)NCC(OC)OC)cc3C2=O)CC1,10.6% (inactive)
19,Cc1c(C(=O)N2CCN(Cc3ccc4c(c3)OCO4)CC2)sc2ncn(CC(=O)Nc3cccc(C(F)(F)F)c3)c(=O)c12,-1.1% (inactive)
20,O=C(N/N=C/c1ccc([N+](=O)[O-])o1)c1cccc(F)c1,-23.7% (inactive)
21,Cc1cccc(N2C(=O)NC(=O)/C(=C\c3ccc(I)o3)C2=O)c1C,-0.13% (inactive)
22,Cc1cc(C)n2nc(SCC(=O)NCCCN3CCCC3=O)nc2n1,6.95% (inactive)
23,Cc1ncsc1C(=O)N1CCC(c2c(S(C)(=O)=O)cnc3ncnn23)CC1,11.5% (inactive)

row,SMILES,inhibition
1,Cc1ccccc1-n1c(-c2ccc(Br)cc2)n[nH]c1=S,-9.56% (inactive)
2,CCN(CC)C(=O)C1CCCN(c2ncnc3c2cnn3-c2ccccc2)C1 (configuration not stated),34.1% (active)
3,CC(Oc1ccccc1)c1nc(-c2ccccn2)no1 (configuration not stated),-32.3% (inactive)
4,COc1cc(C2CC(=O)Nc3cc4c(cc32)OCO4)ccc1O (configuration not stated),-0.17% (inactive)
5,CC12C=CC3(O1)C(C(=O)N(CC1CCCO1)C3C(=O)NC1CCCCC1)C2C(=O)Nc1ccc(Cl)c(Cl)c1 (configuration not stated),2.66% (inactive)
6,CCOc1ccc(/C=N/Nc2ncnc3nc[nH]c23)cc1,81.1% (active)
7,Cc1cc(/C=C2\C(=N)N3N=C(S(C)(=O)=O)SC3=NC2=O)c(C)n1-c1ccc(F)cc1,4.07% (inactive)
8,COc1cc(Nc2nc(Nc3nccc4ccccc34)nc3c2ncn3-c2ccsc2)cc(OC)c1OC,12.9% (inactive)
9,CCOc1ccc(-c2nc(-c3cccc([N+](=O)[O-])c3)no2)cc1,-19.3% (inactive)
10,CCOc1cccc(NC(=O)c2ccc(F)c(S(=O)(=O)N(CC)c3cccc(C)c3)c2)c1,-0.19% (inactive)
11,Cc1nc2scc(-c3cccs3)c2c(=O)n1N,4.54% (inactive)
12,Cc1cccc2c1[nH]c1nc(N/N=C\c3ccc(O)cc3)nnc12,-16.6% (inactive)
13,Cc1ccc(C(=O)Nc2ncc(Cc3ccc(Cl)cc3)s2)o1,-24.8% (inactive)
14,COC(=O)COc1ccc(/C=C2/NC(=O)N(c3ccccc3)C2=O)cc1OC,11.3% (inactive)
15,CCS(=O)(=O)Nc1cccc(N2CCC(NCCn3nc(C)cc3C)CC2)c1,2.36% (inactive)
16,Nc1nc(NCCCN2CCCC2=O)cc(Nc2ccccc2)n1,-3.84% (inactive) and 0.61% (inactive)
17,CN1CCN(NC(=O)c2cc3c(s2)CCCCC3)CC1,12.5% (inactive)
18,COC(=O)N/N=C\c1ccc(-c2cccc(Cl)c2)o1,-22.7% (inactive)
19,COc1ccc(C2(C)SC(NC(C)=O)=NN2C(C)=O)cc1 (configuration not stated),17.7% (inactive)
20,COC(=O)c1cc(NC(=O)Nc2cc(Cl)ccc2OC)cc(C(=O)OC)c1,0.04% (inactive)
21,Clc1ccc(CN2CCN(/N=C/c3c(Cl)nc4ccccn34)CC2)cc1,35.3% (active)
22,O=C(c1cc(-c2ccc(O)cc2)on1)N1CCOCC1,50.7% (active)
23,O=C(N/N=C/c1cc(Br)ccc1O)c1cc(-c2cccs2)[nH]n1,65.8% (active)

row,SMILES,inhibition
1,CC1=C(C(=O)Nc2ccc(Cl)cc2)C(c2cccc(Cl)c2)NC(=O)N1 (configuration not stated),6.92% (inactive)
2,N#Cc1c(NC(=O)/C=C/c2cccc([N+](=O)[O-])c2)sc2c1CCCC2,-1.55% (inactive)
3,CNC(=O)c1ccccc1Nc1cc(Nc2ccc(N3CCOCC3)cc2OC)ncc1F,6.22% (inactive)
4,Cc1cccc(N(CC(=O)Nc2ccc(-c3nc4ccc(C)cc4s3)cc2)S(C)(=O)=O)c1,8.01% (inactive)
5,O=C(c1n[nH]c(=O)c2ccccc12)N1CCN(Cc2ccccc2)CC1,-7.02% (inactive)
6,CCCn1c(NCCO)nc2c1c(=O)n(C)c(=O)n2C,15.2% (inactive)
7,CCn1nc(C)c(CN2CCOc3ccc(C(O)c4cccnc4)cc3C2)c1C (configuration not stated),36.6% (active)
8,CC(C)N(C(=O)NCCC(=O)c1ccc(F)cc1)C(C)C,-1.1% (inactive)
9,C=CCN(C)C(=O)c1c(C)nc2ccccn12,-6.06% (inactive)
10,CCOC(=O)c1c(NC(=O)CSc2nnc(CNC(=O)c3ccc([N+](=O)[O-])cc3)n2CCc2ccccc2)sc2c1CCCCC2,-6.86% (inactive)
11,C=CCn1c(SCC(=O)N2CCOCC2)nc2scc(-c3ccccc3Cl)c2c1=O,49.9% (active)
12,CCCC(=O)NC(c1ccccc1OC)c1cc([N+](=O)[O-])c2cccnc2c1O (configuration not stated),20.6% (inactive)
13,Nc1nc2nonc2nc1Nc1ccccc1,10.4% (inactive)
14,COCC1CCN(C(=O)c2cc(COc3ccc4ncccc4c3)on2)C1 (configuration not stated),30.8% (inactive)
15,O=C(CNc1cccc(Br)c1)Nc1ccccc1C(=O)Nc1ccccc1,2.84% (inactive)
16,Cc1ccc(/C=C2/SC(=Nc3ccccc3Cl)NC2=O)cc1,37.2% (active)
17,Cc1nnc(NS(=O)(=O)c2ccc([N+](=O)[O-])cc2)s1,-10.9% (inactive)
18,COc1ccc(C(=O)O)cc1NC(=S)NC(=O)c1ccccc1,-6.39% (inactive)
19,O=C(Nc1nc2c(s1)CN(Cc1ccccc1)CC2)c1cc(Cl)ccc1Cl,-2.92% (inactive)
20,CCN1CCN(c2ncc(C(=O)Nc3ccc(OC)c(Cl)c3)c3ccccc23)CC1,-15.1% (inactive)
21,COc1cccc(-c2nn3c(=O)c4ccccc4nc3n2N)c1,34.2% (active)
22,Cc1ccc2cccc(SCC(=O)Nc3ccc(Br)cc3)c2n1,17.4% (inactive)
23,COc1ccccc1NC(=O)Cn1ccc2ccccc2c1=O,-0.57% (inactive)
